Screens as filed in PubChem BioAssay.
G9a inh-1 = blocks human histone lysine methyltransferase G9a; Potency, µM (top dose mostly 102 µM), usual class: inhibitors; Q96KQ7; G9a H3K9 monomethylation, AlphaScreen, 2 h; 8.8% of 350,000 active; also: nearly all actives have a fitted effect of over 75% in size
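Step 1: enzyme (final 20 nM) with compound, 15 min RT. Step 2: substrate peptide 500 nM and SAM 20 uM, 2 h RT. Step 3: anti-H3K9me1 antibody and AlphaScreen beads, 10 min, then plate read.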
HP1b chromo inh = blocks HP1-beta chromodomain binding to methylated histone tails; AlphaScreen HP1-beta / biotin-H3K9me3 peptide binding; 0.56% of 390,000 active; AID 540317; P83916; Potency, µM (titrated, usually from 114 µM), actives largely listed as inhibitors; also: nearly all actives have a fitted effect of over 70% in size
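AlphaScreen: HP1-beta (50 nM) preformed 30 min with biotin-H3(1-18)K9me3 peptide (50 nM) in PBS pH 7.4, 0.01% Tween-20. Compound added for 30 min at RT, then streptavidin donor/nickel chelate acceptor beads (10 ug/mL) for 30 min.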
BAZ2B block = BAZ2B (human) inhibition | Q9UIF8 | AlphaScreen BAZ2B-H3K14Ac peptide displacement | Potency, µM (titrated, usually from 114 µM), most hits filed as inhibitors | 4.4% of 360,000 active | AID 504333; also: nearly all actives have a fitted effect of over 60% in size
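AlphaScreen luminescence quantifies BAZ2B engagement of H3K14Ac peptide; the protein and biotinylated peptide are both at 50 nM final, buffer PBS pH 7.4 with 0.01% Tween-20, all steps at room temperature.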
JMJD2A Tudor inh = inhibitors of human JMJD2A Tudor domain | O75164 | AlphaScreen JMJD2A-Tudor / H3K4me3 peptide binding | Potency, µM (highest dose often 114 µM), usual class: inhibitors | 4.4% of 390,000 active; also: nearly all actives have a fitted effect of over 50% in size
Target sequence (O75164 whole entry, looked up, the tested form may be a part): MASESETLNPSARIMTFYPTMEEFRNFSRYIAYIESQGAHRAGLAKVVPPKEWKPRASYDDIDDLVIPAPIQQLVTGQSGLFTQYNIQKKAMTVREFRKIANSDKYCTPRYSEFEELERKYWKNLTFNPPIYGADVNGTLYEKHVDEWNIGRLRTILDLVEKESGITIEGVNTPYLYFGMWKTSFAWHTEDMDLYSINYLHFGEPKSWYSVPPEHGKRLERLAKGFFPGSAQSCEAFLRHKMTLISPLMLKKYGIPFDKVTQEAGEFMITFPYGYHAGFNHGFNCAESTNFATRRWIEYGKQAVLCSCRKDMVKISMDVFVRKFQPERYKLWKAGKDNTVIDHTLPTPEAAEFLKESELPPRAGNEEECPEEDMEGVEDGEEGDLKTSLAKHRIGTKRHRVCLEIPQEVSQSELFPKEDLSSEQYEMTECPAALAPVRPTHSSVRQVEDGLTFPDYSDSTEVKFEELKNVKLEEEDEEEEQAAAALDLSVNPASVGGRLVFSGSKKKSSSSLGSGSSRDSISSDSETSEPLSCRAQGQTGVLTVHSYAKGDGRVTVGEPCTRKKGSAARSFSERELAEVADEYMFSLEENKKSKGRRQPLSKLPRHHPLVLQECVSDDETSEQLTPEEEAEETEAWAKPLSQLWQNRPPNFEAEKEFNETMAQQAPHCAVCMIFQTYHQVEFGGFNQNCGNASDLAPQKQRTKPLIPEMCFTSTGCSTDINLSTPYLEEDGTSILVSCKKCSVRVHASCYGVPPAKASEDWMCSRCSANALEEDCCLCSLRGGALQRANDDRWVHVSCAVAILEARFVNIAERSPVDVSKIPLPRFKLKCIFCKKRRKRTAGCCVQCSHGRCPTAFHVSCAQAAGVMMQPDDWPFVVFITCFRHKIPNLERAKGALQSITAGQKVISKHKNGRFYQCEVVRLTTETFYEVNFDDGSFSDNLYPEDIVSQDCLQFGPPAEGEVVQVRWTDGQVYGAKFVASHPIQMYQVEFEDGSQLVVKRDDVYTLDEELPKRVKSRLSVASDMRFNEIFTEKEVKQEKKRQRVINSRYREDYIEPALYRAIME
Sfp PPTase inh = inhibitors of Bacillus subtilis Sfp phosphopantetheinyl transferase | Q9F4F7 | Biochemical Sfp PPTase activity, qHTS | Potency, µM, actives largely listed as inhibitors | 3.5% of 310,000 active;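 also: the enzyme is Sfp with the accession as filed and its product quenches rhodamine fluorescence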
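Sfp 15 nM + cpd, 15 min RT; start w/ rhodamine-CoA 5 uM, BHQ-2-YbbR 12.5 uM (final); 50 mM Hepes pH 7.6, 10 mM MgCl2, 0.01% NP-40, 0.01% BSA; read 525/598 nm at 0 and 30 min.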
Sfp inh conf = confirmation of Bacillus subtilis Sfp PPTase inhibitors. shares compounds with Sfp PPTase inh. 79% of 380 active. Sfp PPTase enzymatic assay, qHTS titration. Potency, µM (highest dose often 114 µM), actives largely listed as inhibitors
Sfp gel assay = Inhibits B. subtilis Sfp phosphopantetheinylation; shares compounds with Sfp PPTase inh; purified Sfp, gel-based phosphopantetheinylation read-out; Potency, µM, usual class: inhibitors; 20% of 210 active; AID 2707;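 active = potency below 100 µM; inconclusive = dose-dependent response but potency above 100 µM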;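 also: potency is an IC50 for inhibitors of Sfp transfer activity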
JMJD2E inh-1 = inhibitors of human JMJD2E demethylase, 8HQ series round 1 | shares compounds with BAZ2B block | Potency, µM (top dose mostly 57 µM), usual class: inhibitors | JMJD2E demethylase, FDH-coupled NADH fluorescence | 89% of 130 active
ME-1 growth = reduces ME-1 leukemia cell proliferation; 20% of 140 active; Potency, µM (highest dose often 56.1 µM), most hits filed as inhibitors; ME-1 cell proliferation, ATP luminescence, 48 h; shares compounds with BAZ2B block
JMJD2E inh-2 = confirmation of inhibitors of human JMJD2E demethylase; shares compounds with JMJD2A Tudor inh; Recombinant JMJD2E, FDH-coupled NADH fluorescence (FDH is formaldehyde dehydrogenase); Potency, µM (top dose mostly 56.8 µM), most hits filed as inhibitors; 93% of 140 active; AID 2677
FDH counter = counter-screen for JMJD2E inhibitors: Pseudomonas putida formaldehyde dehydrogenase; shares compounds with JMJD2A Tudor inh; FDH enzyme assay, NADH fluorescence kinetic; Potency, µM (highest dose often 56.7 µM), hits mostly inhibitors; 10% of 140 active; AID 2680
G9a inh-2 = inhibits human G9a histone lysine methyltransferase, hit confirmation | 89% of 370 active | shares compounds with JMJD2A Tudor inh | Potency, µM, actives largely listed as inhibitors | G9a H3K9 monomethylation, AlphaScreen, 2 h; also: nearly all actives have a fitted effect of over 65% in size
Large screens that a line does not name were inactive (follow-up assays come after a bar, where shown); ! = not active in a repeat. This is a sample that favours compounds with a hit; in the whole collection about 12% have one here. Unless noted, calls follow the shape of the dose curve; as a rule, active = well fitted curve in the direction sought with a large enough effect; inconclusive = small, poorly fitted or top-dose-only effect, or another doubt; inactive = no such curve, though single readings can be large; an effect the other way counts as inactive or inconclusive.

OCCN(CCO)CCO	none (no result: HP1b chromo inh, BAZ2B block, JMJD2A Tudor inh)
CCC(C)(S(=O)(=O)CC)S(=O)(=O)CC	none (no result: HP1b chromo inh, BAZ2B block, JMJD2A Tudor inh)
COc1cc2c(c3oc4cccc(O)c4c(=O)c13)C1C=CO[C@@H]1O2 (stereo partly drawn)	none (no result: G9a inh-1, HP1b chromo inh, BAZ2B block, JMJD2A Tudor inh)
CN1CCc2cc3c(c4c2[C@H]1Cc1ccccc1-4)OCO3	none (no result: G9a inh-1, HP1b chromo inh, BAZ2B block, JMJD2A Tudor inh)
CC(C)[C@H]1C(=O)N2CCC[C@H]2[C@]2(O)O[C@](NC(=O)[C@@H]3C=C4c5cccc6[nH]cc(c56)C[C@H]4N(C)C3)(C(C)C)C(=O)N12	G9a inh-1 10µM, BAZ2B block inconclusive, Sfp PPTase inh 56.2µM | ME-1 growth inactive
CN1CC[C@]2(C)c3cc(O)ccc3N(C)[C@@H]12	G9a inh-1 8.91µM (no result: HP1b chromo inh, BAZ2B block, JMJD2A Tudor inh) | JMJD2E inh-2 10µM | FDH counter inconclusive
O=c1[nH]c(O)c(C=Nc2ccccc2Sc2ccccc2)c(=O)[nH]1	G9a inh-1 inconclusive
C/C=C1\C2C=C(C)C[C@@]1(N)c1ccc(=O)[nH]c1C2	none (no result: HP1b chromo inh, BAZ2B block, JMJD2A Tudor inh)
CC(=O)N1CC2CC(C1)c1cccc(=O)n1C2 (stereo not drawn)	none (no result: G9a inh-1, HP1b chromo inh, BAZ2B block, JMJD2A Tudor inh)
CN(N=O)c1ccc(O)c(O)c1	G9a inh-1 0.501µM (no result: HP1b chromo inh, BAZ2B block, JMJD2A Tudor inh, Sfp PPTase inh) | ME-1 growth inactive
COc1ccc(OCC(=O)N2CCN(Cc3ccc(SC)cc3)CC2)cc1	G9a inh-1 2.24µM, HP1b chromo inh inconclusive, BAZ2B block 50.1µM!, JMJD2A Tudor inh 2.51µM | G9a inh-2 32.4
CC(C)Oc1ccc(C(=O)Nc2ccc3c(c2)CCCN3C(=O)c2cccs2)cc1	JMJD2A Tudor inh inconclusive (no result: Sfp PPTase inh)
COc1cccc(N2CCN(C(=O)C3CCCN(S(=O)(=O)c4ccc5c(c4)oc(=O)n5C)C3)CC2)c1 (stereo not drawn)	none
CC(C)C[C@H]1C(=O)N2CCCC2[C@]2(O)O[C@](NC(=O)[C@@H]3C=C4c5cccc6[nH]cc(c56)CC4N(C)C3)(C(C)C)C(=O)N12 (stereo partly drawn)	G9a inh-1 39.8µM, BAZ2B block inconclusive, JMJD2A Tudor inh inconclusive | ME-1 growth inconclusive
O=C1C=CC(=O)c2c(O)cccc21	G9a inh-1 inconclusive (no result: HP1b chromo inh, BAZ2B block, JMJD2A Tudor inh) | ME-1 growth 22.4µM
COCCN1C(=O)NC(=O)/C(=C\c2ccc(F)cc2)C1=O	G9a inh-1 inconclusive, Sfp PPTase inh inconclusive
CN1Cc2ccccc2[C@@H]2c3cccc4[nH]cc(c34)C[C@H]21	G9a inh-1 12.6µM, Sfp PPTase inh 79.4µM! (no result: HP1b chromo inh, BAZ2B block, JMJD2A Tudor inh) | ME-1 growth 11.2µM
CC[n+]1c(-c2ccccc2)c2cc(N)ccc2c2ccc(N)cc21	G9a inh-1 12.6µM, HP1b chromo inh inconclusive, JMJD2A Tudor inh inconclusive, Sfp PPTase inh inconclusive (no result: BAZ2B block) | ME-1 growth 10µM
CC1(C)C(O)CC(O)[C@]2(C)C1CC(O)[C@]1(C)C2CC[C@@]2(C)C(c3ccoc3)CC3OC312 (stereo partly drawn)	none (no result: HP1b chromo inh, BAZ2B block, JMJD2A Tudor inh)
Cc1c(OCC(F)(F)F)ccnc1CS(=O)c1nc2ccccc2[nH]1 (stereo not drawn)	G9a inh-1 6.7µM!, BAZ2B block 35.5µM, JMJD2A Tudor inh inconclusive, Sfp PPTase inh 12.6µM! | Sfp inh conf 29.6µM | Sfp gel assay inactive | G9a inh-2 0.502
O=C(O)c1ccc(O)c2ncc(N3CCNCC3)cc12	none (no result: G9a inh-1, HP1b chromo inh, BAZ2B block, JMJD2A Tudor inh, Sfp PPTase inh) | JMJD2E inh-1 4.08µM | JMJD2E inh-2 inconclusive | FDH counter inactive
Cc1cc(=O)oc2c1c(C)nn2-c1nn[nH]n1	G9a inh-1 0.708µM, HP1b chromo inh inconclusive, BAZ2B block 39.8µM, JMJD2A Tudor inh 14.1µM | G9a inh-2 0.356
CN1C[C@@H](C(=O)N[C@@]2(C)O[C@]3(O)C4CCCN4C(=O)[C@@H](Cc4ccccc4)N3C2=O)C=C2c3cccc4[nH]cc(c34)C[C@@H]21 (stereo partly drawn)	none (no result: G9a inh-1, HP1b chromo inh, BAZ2B block, JMJD2A Tudor inh)
NC(Cc1cc(O)c(O)cc1O)C(=O)O (stereo not drawn)	G9a inh-1 0.447µM, BAZ2B block 0.891µM (no result: HP1b chromo inh, JMJD2A Tudor inh, Sfp PPTase inh) | ME-1 growth inactive
c1cc2c(c(N3CCNCC3)c1)OCCO2	none (no result: HP1b chromo inh, BAZ2B block, JMJD2A Tudor inh)
Clc1ccc(C2=CCC[C@H]3CC[C@@H]2N3)cn1	none (no result: G9a inh-1, HP1b chromo inh, BAZ2B block, JMJD2A Tudor inh)
O=C(O)CCCCC1SCC2NC(=O)NC21 (stereo not drawn)	G9a inh-1 7.94µM!, HP1b chromo inh inconclusive, BAZ2B block 0.794µM, JMJD2A Tudor inh 11.2µM | ME-1 growth inactive
ClC1=C(Cl)C2(Cl)C3C4CC(C5OC45)C3C1(Cl)C2(Cl)Cl (stereo not drawn)	none (no result: HP1b chromo inh, BAZ2B block, JMJD2A Tudor inh)
Cc1cc(-n2c(/C=C/c3cccs3)nc3ccccc3c2=O)ccc1Br	BAZ2B block inconclusive, JMJD2A Tudor inh inconclusive (no result: Sfp PPTase inh)
NCCc1cc(O)c(O)cc1O	HP1b chromo inh 28.2µM, JMJD2A Tudor inh 10µM, Sfp PPTase inh 63.1µM (no result: BAZ2B block) | ME-1 growth inconclusive
Cn1c(CNC(=O)c2ccco2)nnc1SCC(=O)N1c2ccccc2Sc2ccccc21	G9a inh-1 inconclusive | G9a inh-2 1
